Measured values from PubChem BioAssay (NCI).
This is part of a sample that, as a whole, favours compounds with a hit. Of some 83,000 tested, about 20% had one in any assay.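 Interpretation: 100, growth as untreated; towards 0, rising growth inhibition; 0, no net growth; 0 to -100, cell death. Compounds scoring below 10 were considered active.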 Values without a mark were called inactive. Calls of active or inactive are those of the source.

Experiments:
Experiment in all cases: NCI-60 one-dose screen, 48 h (100 = growth as untreated, 0 = no growth, -100 = all killed)
DU-145 prostate = details: 10 µM unless noted
K-562 leukemia = details: 10 µM unless noted
MALME-3M melanoma = details: 10 µM unless noted
MDA-MB-231 breast = details: 10 µM unless noted
RXF 393 renal = details: 10 µM unless noted
SF-268 CNS = details: 10 µM unless noted
SF-295 CNS = details: 10 µM unless noted
SF-539 CNS = details: 10 µM unless noted
UACC-257 melanoma = details: 10 µM
M14 melanoma = details: 10 µM unless noted
HCT-15 colon = details: 10 µM unless noted
HT29 colon = details: 10 µM unless noted
SNB-75 CNS = details: 10 µM unless noted
SNB-19 CNS = details: 10 µM unless noted
U251 CNS = details: 10 µM unless noted
SK-MEL-5 melanoma = details: 10 µM unless noted
UACC-62 melanoma = details: 10 µM unless noted
LOX IMVI melanoma = details: 10 µM unless noted
SK-MEL-28 melanoma = details: 10 µM unless noted
PC-3 prostate = details: 10 µM unless noted

Row | SMILES | growth (DU-145 prostate) | growth (K-562 leukemia) | growth (MALME-3M melanoma) | growth (MDA-MB-231 breast) | growth (RXF 393 renal) | growth (SF-268 CNS) | growth (SF-295 CNS) | growth (SF-539 CNS) | growth (UACC-257 melanoma) | growth (M14 melanoma) | growth (HCT-15 colon) | growth (HT29 colon) | growth (SNB-75 CNS) | growth (SNB-19 CNS) | growth (U251 CNS) | growth (SK-MEL-5 melanoma) | growth (UACC-62 melanoma) | growth (LOX IMVI melanoma) | growth (SK-MEL-28 melanoma) | growth (PC-3 prostate)
1 | CCOC(=O)/C=c1\sc2n(c1=O)C1C(NN=2)N(CC)C(=O)N1CC (stereo not given) | 75.3% | 24.1% | 49.1% | 66.8% | 70.2% | 81.1% | 46% | 54.4% | 71.5% | 44.7% | 31% | 26.4% | 52.2% | 54.2% | 68.9% | 54% | 39% | 53.5% | 71.9% | 
2 | O=S(=O)(Nc1ccc(-c2nc(-c3cccc(O)c3)c(-c3ccnc(Br)c3)[nH]2)cc1)c1ccccc1 | 54.6% | 2.08% (active) | 39.8% | 23% | -16.3% (active) | 37.1% | 10.4% | 44.4% | 44.5% | 26.1% | 13.3% | 31.8% | 5.4% (active) | 30.2% | 30.3% | -26.4% (active) | 16.4% | -25% (active) | 33.1% | 
3 | CCCCOc1ccc(S(=O)(=O)N2CCN(c3nccc(N4CCOCC4)n3)CC2)cc1 | 20.3% | 50.8% | 97.6% | 21.5% | 52.3% | 13.3% | -40.2% (active) | 65.3% | 12% | 18.6% | 7.04% (active) | 13.5% |  | 71.4% | 27.2% | 46.8% | -7.93% (active) | -67.9% (active) | 21.1% | 41.3%
4 | COc1ccc(OC)c([C@H]2c3[nH]c4ccccc4c3C[C@H]3C(=O)N(CCCCCCC(=O)NO)CC(=O)N23)c1 | 90.1% | 54.2% | 61.6% | 82.3% | 107% | 104% | 94.7% | 78.5% | 67.2% | 83.3% | 99.5% | 87.6% |  | 86.9% | 81.1% | 86.8% | 53.1% | 15% | 75.2% | 77.9%
5 | C#C[C@]1(O)CC[C@H]2[C@@H]3CC=C4c5sc(Nc6cccc(C)n6)nc5CC[C@]4(C)[C@H]3CC[C@@]21C | 43.6% | -10.9% (active) | 5.14% (active) | 31.9% | -60.4% (active) | -7.63% (active) | -70.4% (active) | -48.8% (active) | -34.9% (active) | -29.8% (active) | 15.6% | 37.7% | -23.9% (active) | 18.5% | 6.3% (active) | 3.52% (active) | -20.9% (active) |  | -55% (active) | 
6 | O=C(CCCCCCN1CC(=O)N2[C@@H](c3cccc(Cl)c3)c3[nH]c4ccccc4c3C[C@H]2C1=O)NO | 46.3% | 24% | 29.1% | 39.5% | 9.1% (active) | 64.4% | 52% | 50.6% | 44% | 45.6% | 85.7% | 30.6% |  | 61.2% | 44.9% | 33.6% | 16% | -80.3% (active) | 40.2% | 42.6%
7 | COc1cc(/C=N/n2cnc3oc(-c4ccccc4)cc3c2=N)cc(CN2CCCC2)c1O | 7.65% (active) | 0.0184% (active) | -45% (active) | -70% (active) | 15.7% | 88.6% | 90.5% | 93.5% | 109% | 14.1% | -85.2% (active) | -48.2% (active) |  | 21.8% | -45.7% (active) | 91.5% | 96.7% | -88.5% (active) | 91.6% | -68.6% (active)
8 | O=C(CN1C(=O)CSC1=O)Nc1ccc(C(=O)/C=C/c2cc3ccccc3nc2Cl)cc1 | 90.3% | 37.2% | 91.8% | 90.4% | 17.6% | 78.8% | 77% | 79.1% | 75.3% | 83.7% | 79.3% | 17.4% |  | 83.4% | 77.2% | 34% | 74% | 37.5% |  | 70.5%
